Pf growth 96h: P. falciparum growth inhibition at 96 hour, primary screen for plastid delayed-death inhibitors | P. falciparum luciferase reporter growth, 96 h | Potency, µM (series often up to 28.7 µM), inactives show top-dose activity change, negative = inhibition, most hits filed as inhibitors | hit rate 6.9% among 320,000 | AID 504834; also: potency is read from the fitted curve at half-maximal effect; % is scaled to controls: 0 for no effect and ±100 for the full control effect
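Infected RBCs, 2% Hct / 0.05% parasitemia final; luciferase-reporter P. falciparum; cpd 96 h, 37 C, 5% CO2; luciferase detection reagent; luminescence.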
Pf growth 48h: inhibits P. falciparum growth in the first generation, 48 h; Potency, µM (titrated, usually from 28.7 µM), inactives show at the top dose activity change, negative = inhibition, usual class: inhibitors; P. falciparum luciferase growth in erythrocytes, 48 h; hit rate 5.9% among 310,000; also: potency is read from the fitted curve at half-maximal effect; % is scaled to controls: 0 for no effect and ±100 for the full control effect
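Luciferase-expressing P. falciparum in infected erythrocytes (2% hematocrit, 0.1% parasitemia final) in RPMI 1640/0.5% Albumax were exposed to compound for 48 hours at 37 C, 5% CO2; growth read as luminescence.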
SARS PLP yeast: SARS-CoV PLP inhibition in yeast; hit rate 0.19% among 330,000; Potency, µM (top dose mostly 32.9 µM), for inactives: at the top dose activity, positive = growth rescue, usual class: activators; S. cerevisiae expressing SARS-CoV PLpro, growth rescue; calls by dose curve; also: potency is read from the fitted curve at half-maximal effect; 0% is about no effect; nearly all actives have a fitted effect of over 55% in size
HCV inhibitor: inhibitors of hepatitis C virus infection | Huh7.5.1 HCVcc-Cre infection, luciferase reporter, 44 h | Potency, µM (highest dose often 41.8 µM), inactives show at the highest dose activity change, negative = inhibition, most hits filed as inhibitors | hit rate 3.4% among 340,000 | AID 651820; also: potency is read from the fitted curve at half-maximal effect; % is scaled to controls: 0 for no effect and ±100 for the full control effect
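After 44 h co-culture of compound, cells and HCVcc-Cre (~0.5 moi), substrate is added for 15 min at room temperature and luciferase measured over 15 sec. Cells were seeded at 1,000/well and pre-cultured 4 h.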
HCMV inh: blocks human cytomegalovirus replication; HFF cells, HCMV-luciferase reporter, 72 h; active compounds read low; activity change, negative = inhibition, % at 57.5 µM; hit rate 4.5% among 410,000; in the data active = activity change below about -60%; inconclusive = no clear call, values can overlap the other calls; inactive = above about -39%; also: % is scaled to controls: 0 for no effect and ±100 for the full control effect
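Steps: HFFs plated, 16 h 37C; compounds added; HCMV-luciferase added to MOI 1 PFU/cell; 72 h 37C; OneGlo reagent, 5 min room temperature; luminescence read, normalized to controls.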
Sm TGR block: inhibitors of Schistosoma mansoni thioredoxin glutathione reductase | Q962Y6 | purified TGR, DTNB reduction, TNB absorbance 405 nm | Potency, µM (doses to about 114 µM), for the others: at the highest dose activity change, negative = inhibition, most hits filed as inhibitors | hit rate 3% among 360,000 | AID 485364; also: potency is read from the fitted curve at half-maximal effect; % is scaled to controls: 0 for no effect and ±100 for the full control effect; nearly all actives have a fitted effect of over 60% in size
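Kinetic colorimetric format: TGR-catalysed, NADPH-driven DTNB reduction monitored via TNB absorbance. Enzyme dispensed at 20 nM; compound exposure 15 min at room temperature before reaction start.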
An asterisk follows results filed as active; [ ] = dose if it differs, or a comment. Shown are actives, neighbours in structure and some others; about 15% of the full set was active somewhere. Unless noted, calls follow the shape of the dose curve; as a rule, active = well fitted curve in the direction sought with a large enough effect; inconclusive = small, poorly fitted or top-dose-only effect, or another doubt; inactive = no such curve, though single readings can be large; an effect the other way counts as inactive or inconclusive.

Cc1ccc(N2CC(C(=O)NCCC(C)C)CC2=O)cc1 (stereo not given) was read as Pf growth 48h 14%, SARS PLP yeast 2%, HCV inhibitor -1%, HCMV inh -5 and Sm TGR block -5%.
Screening O=C(Nc1ncccc1O)c1ccc(NS(=O)(=O)c2ccc3[nH]c(=O)[nH]c3c2)cc1 returned Pf growth 96h 0.1µM*, Pf growth 48h 0.13µM*, SARS PLP yeast -2%, HCV inhibitor 2%, HCMV inh inconclusive and Sm TGR block -9%.
`CS(=O)(=O)c1ccc(Sc2nc3ccccc3[nH]2)c([N+](=O)[O-])c1` gave Pf growth 96h inconclusive, Pf growth 48h inconclusive, SARS PLP yeast -8%, HCV inhibitor -12%, HCMV inh inconclusive and Sm TGR block -15%.
For Cc1ccc(C)c(NC(=S)Nc2cccnc2)c1 the results were Pf growth 96h 5%, Pf growth 48h -8%, SARS PLP yeast 1%, HCV inhibitor 5%, HCMV inh -1 and Sm TGR block inconclusive.
For CC(Sc1nnc(CC(=O)Nc2ccccc2F)n1C)C(=O)Nc1nccs1 (stereo not given) the results were Pf growth 96h 25%, Pf growth 48h -2%, SARS PLP yeast 3%, HCV inhibitor 6%, HCMV inh 22 and Sm TGR block 8%.
`CC1CCN(S(=O)(=O)c2ccc3c(c2)c(=O)c(C(=O)NCc2ccco2)cn3C)CC1` gave Pf growth 96h 15µM*, Pf growth 48h inconclusive, SARS PLP yeast 10%, HCV inhibitor -20%, HCMV inh 38 and Sm TGR block -16%.
O=C(Nc1ccc(F)c(Cl)c1)c1cccnc1 was read as Pf growth 96h 3%, Pf growth 48h 52%, SARS PLP yeast 6%, HCV inhibitor 10%, HCMV inh -16 and Sm TGR block -19%.
For Cc1c(Cl)cccc1NC(=O)Nc1ccc2snnc2c1 the results were HCMV inh -104* and Sm TGR block -4%.
Screening C=CCOC(=O)/C=C/C(=O)NC(N)=O returned Pf growth 96h 0%, Pf growth 48h inconclusive, SARS PLP yeast -2%, HCV inhibitor 3%, HCMV inh 20 and Sm TGR block 1.3µM*.
O=C(NNC1=Nc2ccccc2SC1)c1ccc(Cl)cc1 was read as Pf growth 96h inconclusive, Pf growth 48h inconclusive, SARS PLP yeast 15%, HCV inhibitor inconclusive, HCMV inh inconclusive and Sm TGR block 1%.
CCOc1ccc(-c2cc(C)[n+](CCN3CCOCC3)c(-c3ccc(OCC)cc3)c2)cc1 was read as Pf growth 96h 0.37µM*, Pf growth 48h 0.66µM*, SARS PLP yeast 0%, HCV inhibitor -17%, HCMV inh -82* and Sm TGR block 6%.
`COc1cc([N+](=O)[O-])ccc1-c1ccc(/C=N/NC(=O)c2ccccc2O)o1` gave Pf growth 96h inconclusive, Pf growth 48h 2.6µM*, SARS PLP yeast 0%, HCMV inh -8 and Sm TGR block -33%.
Screening CCN(CC)c1nc(-c2cccc(OC)c2O)nc2ccccc12 returned Pf growth 96h 15%, SARS PLP yeast -6%, HCV inhibitor -25%, HCMV inh 86 and Sm TGR block 11%[11.4 µM].
`CCCC(=O)OCCNc1cc(SCc2ccco2)c2nonc2c1[N+](=O)[O-]` gave Pf growth 96h inconclusive, Pf growth 48h -19%, SARS PLP yeast 6%, HCV inhibitor 9%, HCMV inh 16 and Sm TGR block 14µM*.
`CC(NC(=S)NCCCN1CCOCC1)C12CC3CC(CC(C3)C1)C2` (stereo not given) gave Pf growth 96h inconclusive, Pf growth 48h -9%, SARS PLP yeast -3%, HCV inhibitor -2%, HCMV inh inconclusive and Sm TGR block -14%.
O=C(CC1SC(=Nc2ccccc2)N(CCc2ccccn2)C1=O)Nc1ccc(F)cc1 (stereo not given) was read as Pf growth 96h 4.7µM*, Pf growth 48h inconclusive, SARS PLP yeast -11%, HCV inhibitor -7%, HCMV inh inconclusive and Sm TGR block -4%.
CCSc1ncc(/C=N/Nc2ccccc2)n1C was read as Pf growth 96h 2.6µM*, Pf growth 48h 5.2µM*, SARS PLP yeast -12%, HCV inhibitor inconclusive, HCMV inh 42 and Sm TGR block 4%.
Screening Cc1ccc(-n2nnnc2CNC(=O)c2cc(C(F)(F)F)cc(C(F)(F)F)c2)cc1C returned HCMV inh -2 and Sm TGR block 0%.
For Cc1ccc(C)n1-c1nn(S(=O)(=O)c2ccccc2)c2cccc(F)c12 the results were Pf growth 96h inconclusive, Pf growth 48h inconclusive, SARS PLP yeast -6%, HCV inhibitor -1%, HCMV inh -32 and Sm TGR block -24%.
Screening CC(=O)n1c(C=Nc2ccc(Cl)cc2)c(O)c2ccccc21 returned Pf growth 96h inconclusive, Pf growth 48h 1.5µM*, SARS PLP yeast -1%, HCV inhibitor inconclusive, HCMV inh inconclusive and Sm TGR block -3%.
`Cc1cccc(-c2oc3ccc(-c4ccc5c(c4)OCO5)cc3c2C(=O)OCc2ccc(O)cc2)c1` gave Pf growth 96h 52%, Pf growth 48h 17%, SARS PLP yeast 2%, HCV inhibitor 11%, HCMV inh inconclusive and Sm TGR block 6%.
Screening CCCn1c(=O)c2sccc2n2c(CCCC(=O)NCCc3ccc(Cl)cc3)nnc12 returned HCMV inh -21 and Sm TGR block -1%.
CC(=O)Nc1ccc(NC(=O)C(C)OC(=O)c2ccc(S(=O)(=O)N3CCCCCC3)cc2)cc1 (stereo not given) was read as SARS PLP yeast -1%, HCV inhibitor inconclusive and HCMV inh -72*.
`CCOC(=O)c1c(C)oc2c1c1c(c3ccccc32)OCN(Cc2cccnc2)C1` gave Pf growth 96h inconclusive, Pf growth 48h inconclusive, SARS PLP yeast -21%, HCV inhibitor 6.3µM* and Sm TGR block 0.35µM*.
For C[C@@H]1CN([C@H](C)CO)C(=O)CCCn2nncc2CO[C@H]1CN(C)Cc1ccccc1 the results were HCMV inh 0.

Screens: PubChem BioAssay, National Center for Advancing Translational Sciences (NCATS)
